Values without a mark were called inactive. Inconclusive results are not listed. Activity calls are given as the source filed them. Calls come from the whole dose curve; as a rule, active = well fitted curve in the direction sought with a large enough effect; inconclusive = small, poorly fitted or top-dose-only effect, or another doubt; inactive = no such curve, though single readings can be large; an effect the other way counts as inactive or inconclusive. Where a SMILES comes first, the peptide text is derived from it. The star is where a group is joined. Hexanoyl = CCCCCC(=O)*

Assay [1] is described as follows: Tertiary RLuc qRT-PCR qHTS assay for Zika virus inhibitors (AID 1347169). Note: nearly all actives have a fitted effect of over 55% in size. Note: potency is the fitted concentration of half-maximal effect. The method, boiled down: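 Vero cells (1,000/well) infected with recombinant ZIKV-RLuc (Cambodian) at MOI 1-2 after compound addition, 48-72 hrs at 37 degrees C. Live-cell Renilla luciferase substrate added; luminescence read after 1-1.5 hrs.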
A general note: In qPCR the cycle at which signal appears reflects the starting amount.

A short description of assay [2]: OV-KATE Cancer Cell Toxicity qHTS against the NCATS CANVASS Library (AID 1347345). The method, boiled down: (§1)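 ATP content after 72 h treatment, detected by CellTiter-Glo luminescence (15min room-temperature development), reflects cell viability. Wells contained 1000 cells and received compounds at 11 concentrations.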
The nature of assay [3]: HPAF-II Cancer Cell Toxicity qHTS against the NCATS CANVASS Library (AID 1347346). Note: series mostly up to about 38 µM; nearly all actives have a fitted effect of over 55% in size. The method, boiled down: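 1000 HPAF-II cells/well; 4 h pre-incubation; 11-pnt compound titration; 72 h, 37 degrees C/5% CO2; CellTiter-Glo, 15 min RT; luminescence read.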
For orientation: Quantitative high-throughput screening tests each substance at several concentrations.

Assay [4] can be described thus: UWB1.289 Cancer Cell Toxicity qHTS against the NCATS CANVASS Library (AID 1347347). Note: series mostly up to about 38 µM; nearly all actives have a fitted effect of over 60% in size. The method, boiled down: as §1
Assay [5] can be described thus: OV-SAHO Cancer Cell Toxicity qHTS against the NCATS CANVASS Library (AID 1347348). Note: series mostly up to about 38 µM; nearly all actives have a fitted effect of over 55% in size. The method, boiled down:
as §1

A short description of assay [6]: Panc-1005 Cancer Cell Toxicity qHTS against the NCATS CANVASS Library (AID 1347349). Note: series mostly up to about 38 µM; nearly all actives have a fitted effect of over 60% in size. The method, boiled down: as §1
Assay [7] can be described thus: SW1088 Cancer Cell Toxicity qHTS against the NCATS CANVASS Library (AID 1347350). Note: potency is the fitted concentration of half-maximal effect; nearly all actives have a fitted effect of over 75% in size. The method, boiled down: as §1
Assay [8] is described as follows: U-118MG Cancer Cell Toxicity qHTS against the NCATS CANVASS Library (AID 1347351). As to conditions: outcome: dose series up to 38.3 µM. The method, boiled down: as §1
Assay [9] in a line: COV-362 Cancer Cell Toxicity qHTS against the NCATS CANVASS Library (AID 1347352). Note: series mostly up to about 38 µM. The method, boiled down:
(§2)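 1000 cells/well, 4 h pre-incubation 37 °C/5% CO2; 11-pnt titration; 72 h; CellTiter-Glo 15 min RT, luminescence.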

The nature of assay [10]: UWB1.289-WTBRCA1 Cancer Cell Toxicity qHTS against the NCATS CANVASS Library (AID 1347354). As to conditions: outcome: dose series up to 38.3 µM. The method, boiled down:
as §2

Assay [11] is described as follows: HEK-293 Cancer Cell Toxicity qHTS against the NCATS CANVASS Library (AID 1347355). Note: series mostly up to about 46 µM; nearly all actives have a fitted effect of over 65% in size. The method, boiled down:
as §2

Assay [12] can be described thus: HPAF-II 24hr Apoptosis Induction qHTS against the NCATS CANVASS Library (AID 1347356). The method, boiled down:
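500 HPAF-II cells/well; compounds in 11-pnt qHTS; 24 h, 37 C/5% CO2; Caspase-Glo 3/7 added, 15 min RT dark; luminescence read. Doxorubicin control.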

A short description of assay [13]: HEK293 18hr Apoptosis Induction qHTS against the NCATS CANVASS Library (AID 1347357). The method, boiled down:
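HEK293 cells (500/well, DMEM + 10% FBS) treated with an 11-point series for 18 h at 37 degrees C. Caspase-3/7 activity read by Caspase-Glo luminescence after 15 min at room temperature.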

Assay [14] is described as follows: HPAF-II 12hr Apoptosis Induction qHTS against the NCATS CANVASS Library (AID 1347358). The method, boiled down:
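Caspase-Glo 3/7 luminescence (DEVD substrate) reports caspase activity in HPAF-II cells after 12 h compound treatment at 37 degrees C. Compounds were tested in an 11-point series. Doxorubicin served as control.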

A short description of assay [15]: HEK293 24hr Apoptosis Induction qHTS against the NCATS CANVASS Library (AID 1347359). The method, boiled down:
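HEK293 cells (500/well, DMEM + 10% FBS) were exposed to compounds in an 11-point series for 24 hours at 37 degrees C, then caspase-3/7 activity was read by Caspase-Glo DEVD luciferase luminescence after 15 min.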

Assay [16] in a line: HPAF-II 18hr Apoptosis Induction qHTS against the NCATS CANVASS Library (AID 1347360). The method, boiled down: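 HPAF-II cells at 500/well were exposed for 18 h at 37 C to an 11-point compound series. Caspase-3/7 activity was read by Caspase-Glo luminescence after 15 min at RT.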
Assay [17] in a line: HEK293 12hr Apoptosis Induction qHTS against the NCATS CANVASS Library (AID 1347361). The method, boiled down:
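HEK293 cells (500/well) were exposed to an 11-point qHTS concentration series for 12 hours at 37 degrees C. Caspase-3/7 activity was then read by DEVD-substrate luciferase luminescence after 15 min at room temperature.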

Assay [18] addresses Luciferin 4-monooxygenase (Photinus pyralis) (UniProt P08659). In words: Firefly luciferase counterscreen qHTS: Assay Interference Panel against the NCATS CANVASS Library (AID 1347363). Note: series mostly up to about 57 µM. The method, boiled down: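 Purified P. pyralis luciferase was added to compounds (11-point series) preincubated 15 min at room temperature with substrate containing 0.013 mM D-luciferin and 0.013 mM ATP; luminescence was read after 5 min.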

Sequence of Luciferin 4-monooxygenase (Photinus pyralis) (P08659 whole entry, looked up): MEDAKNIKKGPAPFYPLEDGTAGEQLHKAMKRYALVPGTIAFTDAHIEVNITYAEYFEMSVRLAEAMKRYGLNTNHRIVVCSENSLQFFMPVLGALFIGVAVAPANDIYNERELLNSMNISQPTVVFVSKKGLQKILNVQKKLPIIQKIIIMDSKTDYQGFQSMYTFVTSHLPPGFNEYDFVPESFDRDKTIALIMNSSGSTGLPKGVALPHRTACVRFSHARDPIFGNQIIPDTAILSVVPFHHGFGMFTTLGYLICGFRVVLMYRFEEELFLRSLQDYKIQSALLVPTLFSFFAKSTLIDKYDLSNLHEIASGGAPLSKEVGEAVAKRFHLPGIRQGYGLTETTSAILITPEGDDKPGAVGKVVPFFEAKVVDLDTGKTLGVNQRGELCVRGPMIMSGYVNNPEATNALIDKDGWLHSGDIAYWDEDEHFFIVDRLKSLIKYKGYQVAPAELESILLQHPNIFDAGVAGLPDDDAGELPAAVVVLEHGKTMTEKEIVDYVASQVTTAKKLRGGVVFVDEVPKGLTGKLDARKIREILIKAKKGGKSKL

As for `O=C1NC(=O)/C(=C/c2cccc(C(F)(F)F)c2)S1`, in assay [1], the Potency is 18.6 µM (active).
Still for that read-out and setting: next, `CCC(C)/C=C(C)/C=C/C1=CC2=CC(=O)C(C)(O)C(OC(C)=O)C2CO1` (centres undefined): “inactive”; `C=C1C2CCC3CC2(CC(O)C2(O)C1CC(OC1OC(CO)C(O)C(O)C1O)C2(C)C)CC3(C)O` (centres undefined): “inactive”.
The same measure, in the same setting: next, `Cc1ccccc1NC(=O)Nc1ccc(CN2C(=O)N([C@@H](CC(C)C)C(=O)N[C@@H](CC(=O)O)c3ccccc3)C(=O)C2(C)C)cc1`: “inactive”; `CCc1nnc(NS(=O)(=O)c2ccc(NC(=S)NC(=O)/C=C/c3ccc(F)cc3)cc2)s1`: 23.4 µM (active); `CC1(C)CC[C@]2(C(=O)O)CC[C@]3(C)C(=CCC4[C@@]5(C)CC[C@H](O[C@@H]6O[C@H](C(=O)O)[C@@H](O)[C@H](O)[C@H]6O)C(C)(C)C5CC[C@]43C)C2C1` (some centres undefined): 9.79 µM (active).
The same measure, in the same setting: next, `O=C(/C=C/c1ccccc1)OC[C@H]1O[C@@H](OC(=O)c2cc(O)c(O)c(O)c2)[C@H](O)[C@@H](O)[C@@H]1O`: “inactive”; `O=C(O)CC/C=C\C[C@H]1CO[C@@H](c2ccccc2Cl)O[C@H]1c1ccccc1O`: “inactive”; `C=C1CCC2C(C)(C)CCC[C@]2(C)[C@H]1CC/C(C)=C/C(=O)O` (some centres undefined): “inactive”.
Turning to `CC1=C2CC3C(CCC3(C)O)C(C)(O)CC2OC1=O` (centres undefined), in assay [1], the Potency result was “inactive”.
In the case of `C=C1C2CCC3C(CCC4[C@@]3(C)CCC[C@@]4(C)C(=O)O)(C2)[C@@H]1OC(=O)/C(C)=C\C` (some centres undefined), the Potency entry in assay [1] is “inactive”.
Regarding `C/C(=C\CC/C(C)=C/CC[C@]1(C)CCc2cc(O)cc(C)c2O1)CC/C=C(\C)C(=O)O`, the Potency result in [1] and in assay [18] was “inactive” throughout. Moreover, the compound was called inactive in assay [2], in [3], in assay [4], in [5], in assay [6] and in assay [8]. Besides, the result in assay [9], in assay [10], in assay [11], in assay [12], in assay [13] and in assay [14] was inactive. Further, the result in assay [15], in assay [16] and in assay [17] was inactive. Also, the Potency in assay [7] was 18.8 µM (active).
Regarding `CCCCCC(=O)N1CCC[C@H]1C(=O)N[C@@H](Cc1ccc(O)cc1)C(=O)OC` (Hexanoyl-Pro-Tyr-OMe), the Potency entry in assay [1] is “inactive”.
The same measure, in the same setting: next, `CC1(C)[C@H]2C[C@H](C/C=C\CCCC(=O)O)[C@@H](NC(=O)c3csc4ccc(O)cc34)[C@@H]1C2`: “inactive”.
Same read-out and setting: next, `C/C=C/C=C/C=C/C(=O)O[C@@H]1[C@@H](OC)C2=C(C(=O)N(C(CCC(=O)O)C(=O)O)C2)[C@@]2(C)CCCC(C)(C)[C@H]12` (some centres undefined): “inactive”.
For `CC1(C)CC=C(c2cnc3ccccc3c2)c2cc(C(=O)Nc3ccc(C(=O)O)cc3)ccc21`, the Potency result in assay [1] is “inactive”.
Same read-out and setting: next, `Cc1ccc([C@@H]2CC=C(C(=O)O)[C@H](c3ccc(C(C)(C)C)cc3)N2S(=O)(=O)c2ccc(C)cc2)cc1`: 18.6 µM (active); `COc1cccc(CNc2ccc(S(=O)(=O)Nc3nc4ccccc4s3)cc2)c1O`: 0.186 µM (active).
In the case of `CC(=O)O[C@H]1C[C@@]2(C)[C@@H](CC[C@H]3[C@@]4(C)C=CC(=O)[C@@H](C)[C@@H]4[C@H](OC(C)=O)C(=O)[C@@]32C)/C1=C(\CCC=C(C)C)C(=O)O`, the compound was called inactive in assay [2], in assay [4], in assay [5], in assay [6], in [8] and in assay [9]. The compound was classed as inactive in assay [10], in assay [12], in assay [13], in [14], in assay [15] and in assay [16]. Also, in [17], the compound was classed as inactive. Further, the Potency result in assay [18] is “inactive”.

The values are drawn from PubChem BioAssay (NCATS).
